A number with no mark means an inactive call.
How the values were obtained:
Experiment in all cases: CellTox Green cytotoxicity fluorescence relative to DMSO vehicle (fold of vehicle RFU); higher = more cell death (loss of membrane integrity), active = 2 or more
CMK = system: CMK
Outline: (§1)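 CellTox Green reagent was added when MV4-11, CMK and Kasumi-1 cells were seeded at 4.0 × 10^4 cells per well, and single compounds from the Selleckchem apoptosis library were added at final 0.01, 0.1 and 1 µM in DMSO (vehicle 0.1% DMSO). Fluorescence at Ex 485 nm and Em 520 nm was read after 24, 48 and 72 h at 37 °C, 5% CO2. The reported cytotoxicity corresponds to loss of membrane integrity, given as fold of the DMSO vehicle.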

Kasumi-1 = system: Kasumi-1
Outline: as §1

MV4-11 = system: MV4-11
Outline: as §1

| SMILES | CellTox Green cytotoxicity fluorescence (CMK; 0.01 µM, 24 h) | CellTox Green cytotoxicity fluorescence (CMK; 0.01 µM, 48 h) | CellTox Green cytotoxicity fluorescence (CMK; 0.01 µM, 72 h) | CellTox Green cytotoxicity fluorescence (CMK; 0.1 µM, 24 h) | CellTox Green cytotoxicity fluorescence (CMK; 0.1 µM, 48 h) | CellTox Green cytotoxicity fluorescence (CMK; 0.1 µM, 72 h) | CellTox Green cytotoxicity fluorescence (CMK; 1 µM, 24 h) | CellTox Green cytotoxicity fluorescence (CMK; 1 µM, 48 h) | CellTox Green cytotoxicity fluorescence (CMK; 1 µM, 72 h) | CellTox Green cytotoxicity fluorescence (Kasumi-1; 0.01 µM, 24 h) | CellTox Green cytotoxicity fluorescence (Kasumi-1; 0.01 µM, 48 h) | CellTox Green cytotoxicity fluorescence (Kasumi-1; 0.01 µM, 72 h) | CellTox Green cytotoxicity fluorescence (Kasumi-1; 0.1 µM, 24 h) | CellTox Green cytotoxicity fluorescence (Kasumi-1; 0.1 µM, 48 h) | CellTox Green cytotoxicity fluorescence (Kasumi-1; 0.1 µM, 72 h) | CellTox Green cytotoxicity fluorescence (Kasumi-1; 1 µM, 24 h) | CellTox Green cytotoxicity fluorescence (Kasumi-1; 1 µM, 48 h) | CellTox Green cytotoxicity fluorescence (Kasumi-1; 1 µM, 72 h) | CellTox Green cytotoxicity fluorescence (MV4-11; 0.01 µM, 24 h) | CellTox Green cytotoxicity fluorescence (MV4-11; 0.01 µM, 48 h) | CellTox Green cytotoxicity fluorescence (MV4-11; 0.01 µM, 72 h) | CellTox Green cytotoxicity fluorescence (MV4-11; 0.1 µM, 24 h) | CellTox Green cytotoxicity fluorescence (MV4-11; 0.1 µM, 48 h) | CellTox Green cytotoxicity fluorescence (MV4-11; 0.1 µM, 72 h) | CellTox Green cytotoxicity fluorescence (MV4-11; 1 µM, 24 h) | CellTox Green cytotoxicity fluorescence (MV4-11; 1 µM, 48 h) | CellTox Green cytotoxicity fluorescence (MV4-11; 1 µM, 72 h) |
| --- | --- | --- | --- | --- | --- | --- | --- | --- | --- | --- | --- | --- | --- | --- | --- | --- | --- | --- | --- | --- | --- | --- | --- | --- | --- | --- | --- |
| Nc1cccc2c1C(=O)N(C1CCC(=O)NC1=O)C2=O (configuration not stated) [Pomalidomide] | 1 | 0.988 | 0.953 | 1.01 | 1.01 | 0.952 | 1.03 | 1.04 | 0.984 | 0.992 | 0.996 | 0.983 | 1.01 | 0.998 | 0.985 | 1.01 | 1.02 | 1 | 0.981 | 0.995 | 0.992 | 1.04 | 1.01 | 0.983 | 1.01 | 0.968 | 0.96 |
| CCOC(=O)C1=C(N)Oc2ccc(Br)cc2C1C(C#N)C(=O)OCC (configuration not stated) | 0.931 | 0.915 | 0.892 | 0.944 | 0.948 | 0.975 | 0.954 | 0.967 | 0.968 | 0.946 | 0.93 | 0.927 | 0.923 | 0.902 | 0.875 | 1.01 | 1.05 | 1.06 | 0.97 | 0.991 | 1.01 | 0.944 | 0.944 | 0.948 | 0.96 | 0.957 | 0.957 |
| CNC(=O)c1ccccc1Nc1cc(Nc2ccc(N3CCOCC3)cc2OC)ncc1C(F)(F)F | 0.924 | 0.935 | 0.912 | 0.928 | 0.933 | 0.917 | 0.946 | 1.02 | 0.957 | 0.924 | 0.952 | 0.976 | 0.976 | 0.988 | 0.96 | 0.928 | 1.03 | 1.08 | 0.941 | 0.941 | 0.949 | 0.936 | 0.967 | 0.972 | 0.979 | 1.18 | 1.39 |
| c1ccc2c(CCNc3ccc(Nc4ccncc4)cc3)c[nH]c2c1 [Serdemetan] | 0.966 | 0.966 | 0.987 | 0.95 | 0.971 | 1.05 | 0.925 | 1.67 | 2.28 (active) | 0.983 | 0.933 | 0.904 | 0.969 | 0.964 | 0.955 | 1.01 | 1.45 | 1.77 | 0.97 | 0.948 | 0.953 | 0.929 | 0.918 | 0.946 | 1.21 | 3.08 (active) | 3.17 (active) |
| C=CC(=O)N1CCC(Oc2cc3c(Nc4ccc(Cl)c(Cl)c4F)ncnc3cc2OC)CC1 [Poziotinib] | 1.02 | 1.01 | 1.02 | 1.03 | 1.02 | 1.02 | 0.999 | 1 | 0.915 | 0.992 | 0.982 | 0.982 | 1.03 | 1.02 | 1.02 | 0.994 | 1 | 1.04 | 0.975 | 0.986 | 0.988 | 1.02 | 1.02 | 1.03 | 1.01 | 1.03 | 1.09 |
| CN1CCN(CCCNc2ncc(Cl)c(-c3cc4c(C(=O)NC5CC5)cccc4s3)n2)CC1 | 0.99 | 0.985 | 0.953 | 0.97 | 0.978 | 0.95 | 0.956 | 0.993 | 1 | 0.943 | 0.931 | 0.891 | 0.958 | 0.947 | 0.949 | 0.953 | 1.03 | 1.01 | 0.979 | 0.976 | 0.987 | 0.956 | 0.966 | 0.965 | 0.903 | 0.93 | 0.926 |

From the supplement of paper PMC7595190
